Only some compounds are listed: those with a hit (about 10% of all), similar ones and a draw of the others.
CCT modulator: changes cytosolic chaperonin activity | purified chaperonin ATPase assay, HTRF ADP detection, 30 min | activity change, % (no concentration beside the values), hits read low | actives 0.3% (n = 360,000) | AID 651819; in the data active = activity change below about -30%
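We incubate TRiC, 40 or 20 nM final, with library compounds at 76 uM and 10 uM ATP for 30 min at 37 °C. ADP formed is detected with Transcreener HTRF reagents after 30 min at room temperature.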
G9a block: blocks human histone lysine methyltransferase G9a. Q96KQ7. G9a H3K9 monomethylation, AlphaScreen, 2 h. Potency, µM (titrated, usually from 102 µM), hits mostly inhibitors. actives 8.8% (n = 350,000). AID 504332; note: nearly all actives have a fitted effect of over 75% in size
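Using a bead-based AlphaScreen, monomethylated H3K9 product from 2 h room-temperature reactions (G9a 20 nM, peptide 500 nM, SAM 20 uM) was detected with 0.5 ug/mL rabbit anti-H3K9me1 antibody.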
PLK1 PBD block: PLK1 (human) polo-box domain binding inhibition | actives 2.8% (n = 360,000) | AID 720504 | Potency, µM, actives largely listed as inhibitors | Plk1 PBD binding of FITC phosphopeptide, fluorescence polarization; note: series mostly up to about 57 µM; nearly all actives have a fitted effect of over 65% in size
Target sequence (P53350 whole entry, looked up, the tested form may be a part): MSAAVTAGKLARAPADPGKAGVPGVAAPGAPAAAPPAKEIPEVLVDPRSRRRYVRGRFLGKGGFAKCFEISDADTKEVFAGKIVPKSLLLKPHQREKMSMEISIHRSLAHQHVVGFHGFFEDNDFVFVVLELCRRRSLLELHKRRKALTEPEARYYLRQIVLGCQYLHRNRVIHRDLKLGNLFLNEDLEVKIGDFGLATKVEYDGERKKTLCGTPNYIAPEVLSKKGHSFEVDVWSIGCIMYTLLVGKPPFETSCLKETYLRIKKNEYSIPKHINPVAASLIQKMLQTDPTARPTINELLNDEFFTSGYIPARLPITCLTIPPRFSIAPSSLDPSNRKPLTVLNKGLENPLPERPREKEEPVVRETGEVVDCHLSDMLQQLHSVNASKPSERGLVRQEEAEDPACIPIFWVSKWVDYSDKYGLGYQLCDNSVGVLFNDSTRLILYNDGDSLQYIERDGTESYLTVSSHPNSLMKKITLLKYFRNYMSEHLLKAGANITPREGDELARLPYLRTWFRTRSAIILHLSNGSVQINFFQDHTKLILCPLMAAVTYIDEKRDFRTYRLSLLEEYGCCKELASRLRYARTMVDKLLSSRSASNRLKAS
VDR inh: vitamin D3 receptor (human) inhibition; actives 0.93% (n = 400,000); Potency, µM, most hits filed as inhibitors; VDR-SRC2-3 peptide fluorescence polarization, 2 h
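Fluorescence polarization assay of small-molecule disruption of VDR binding to coregulator peptide SRC2-3. Compounds and controls pin-transferred, then read after 2 h incubation at ambient room temperature.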
MmCpn inh: blocks the Methanococcus maripaludis chaperonin Mm-Cpn | purified Mm-Cpn ATPase, ADP Transcreener TR-FRET | Potency, µM (titrated, usually from 76.9 µM), hits mostly inhibitors | actives 0.031% (n = 330,000); note: nearly all actives have a fitted effect of over 80% in size
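Purified archaeal chaperonin (25 nM final) was preincubated with compound for 10 min at 37°C, then ATP (10 uM final) was added for 30 min at 37°C in Tris pH 7.4/KCl/MgCl2/DTT buffer. ADP was quantified by HTRF Transcreener TR-FRET.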
Sfp PPTase inh: inhibitors of Bacillus subtilis Sfp phosphopantetheinyl transferase | Q9F4F7 | Biochemical Sfp PPTase activity, qHTS | Potency, µM, hits mostly inhibitors | actives 3.5% (n = 310,000) | AID 1490;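 note: the enzyme is Sfp with the accession as filed and its product quenches rhodamine fluorescence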
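With Hepes-Na pH 7.6 buffer containing 10 mM MgCl2, Sfp (15 nM) modified BHQ-2-YbbR (12.5 uM) using rhodamine-CoA (5 uM). Two reads 30 minutes apart at 525/598 nm yielded each well's rate.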
Hits are given with their value; [ ] = remark or other dose. Unless noted, calls come from the whole dose curve; as a rule, active = well fitted curve in the direction sought with a large enough effect; inconclusive = small, poorly fitted or top-dose-only effect, or another doubt; inactive = no such curve, though single readings can be large; an effect the other way counts as inactive or inconclusive.

COC(=O)c1ccc([C@H]2Nc3ccc(S(=O)(=O)Nc4cccc(C)c4)cc3[C@H]3C=CC[C@H]32)cc1 was read as G9a block 4.47µM and VDR inh inactive.
Screening Cc1nn(C)c2c1c(-c1ccccc1)cc(=O)n2Cc1ccc(Cl)cc1 returned G9a block inactive and VDR inh inactive.
Screening Cc1cccc(C)c1NC(=O)Cn1c(=O)n(CCCS(=O)(=O)C2CCCCC2)c(=O)c2ccccc21 returned G9a block inactive and VDR inh inactive.
Screening CCOC(=O)c1ccc(OCC2c3cc(OC)c(OC)cc3CCN2C(=O)c2ccc(S(=O)(=O)N3CCCC3)cc2)cc1 (configuration not stated) returned G9a block inactive and VDR inh inactive.
Screening CCc1ccc[n+](-c2[nH]c(=O)sc2/C=N/N=C(\[O-])c2ccncc2)c1 returned CCT modulator inactive, G9a block 40µM, PLK1 PBD block inactive, VDR inh inactive, MmCpn inh inactive and Sfp PPTase inh inactive.
Screening COC(=O)CSc1nc2sc3c(c2c(=O)n1-c1ccc(C)cc1)CC(C(C)C)OC3 (configuration not stated) returned G9a block inactive and VDR inh inactive.
CC1=C(C(=O)OCc2ccccc2)C(c2ccc3ccccc3c2)NC(=O)N1CCCC(=O)O (configuration not stated) was read as CCT modulator inactive, PLK1 PBD block inactive, VDR inh inactive, MmCpn inh inactive and Sfp PPTase inh inactive.
Screening Cc1ccc2c(c1)N(C(=O)N1CCC(C(=O)NCc3cccc(Br)c3)CC1)CCO2 returned G9a block inactive and VDR inh inactive.
COC(=O)[C@@]1(Cc2ccc(F)cc2)[C@H]2c3cc(C(=O)N(C)C)n(Cc4ccc(OC(F)(F)F)cc4)c3C[C@H]2CN1C(=O)c1ccccc1 was read as G9a block 50µM, MmCpn inh inactive and Sfp PPTase inh inactive.
For CN(C)c1ccc(NC(=O)CN2C(=O)CC(c3ccccc3)=Nc3ccccc32)cc1 the results were CCT modulator inactive, G9a block 2µM, PLK1 PBD block inactive, VDR inh inactive, MmCpn inh inactive and Sfp PPTase inh inactive.
`COc1ccc(N=Cc2[nH]c3ccccc3c2O)cc1` gave CCT modulator inactive, G9a block 6.3µM, PLK1 PBD block inconclusive, VDR inh inactive, MmCpn inh inactive and Sfp PPTase inh inactive.
CNC(=S)N/N=C/c1ccc(C(C)C)cc1 was read as CCT modulator inactive, PLK1 PBD block 2.99µM and VDR inh inactive.
For Cc1ccsc1/C=N/n1c(-c2ccncc2)n[nH]c1=S the results were CCT modulator inactive, G9a block 1.12µM, PLK1 PBD block inconclusive, VDR inh inactive, MmCpn inh inactive and Sfp PPTase inh inactive.
O=C(c1ccccc1)N1CCN(c2ccc(NCc3ccc4c(c3)OCO4)cc2)CC1 was read as CCT modulator inactive, G9a block 5µM, PLK1 PBD block inactive, VDR inh inactive, MmCpn inh inactive and Sfp PPTase inh inactive.
COC(=O)[C@@H]1O[C@@H](c2c(OC)c(OC)c(C)c(OC)c2OC)[C@H](C)[C@@H](O)[C@@H]1C was read as Sfp PPTase inh inactive.
Screening O=C(CSc1nnc(-c2ccccn2)n1Cc1ccco1)Nc1ccc2c(c1)OCO2 returned CCT modulator inactive, G9a block inactive[12.7 µM], PLK1 PBD block inactive, VDR inh inactive, MmCpn inh inactive and Sfp PPTase inh inactive.
Screening Nc1sc(Cc2ccccc2)cc1C(=O)c1c(-c2ccccc2)[nH]c2ccccc12 returned PLK1 PBD block 19µM.
`CC(NCc1ccc2c(c1)n(C)c(=O)n2C)c1ccccc1` (configuration not stated) gave G9a block inactive and VDR inh inactive.
`COc1ccc(NC(=O)CSc2nnc(-c3ccncc3)n2-c2ccccc2)cc1` gave G9a block inconclusive and VDR inh inactive.
For CCCCC(c1nnnn1CS(=O)(=O)c1ccc(C)cc1)N1CCN(c2ccccc2)CC1 (configuration not stated) the results were CCT modulator inactive, G9a block inconclusive, PLK1 PBD block inactive, VDR inh inactive, MmCpn inh inactive and Sfp PPTase inh inactive.
`O=C(Nc1ccccc1N1CCCCC1)c1cc(S(=O)(=O)N2CCOCC2)ccc1F` gave CCT modulator inactive, G9a block inactive, PLK1 PBD block inactive, VDR inh inactive and MmCpn inh inactive.
`CCOC(=O)Cc1ccc(NC(=O)N(Cc2ccc(CC)cc2)Cc2cn[nH]c2-c2ccc(OC)cc2)cc1` gave G9a block inactive and VDR inh inactive.
For Cc1ccc(-n2c(O)c(C=Nc3ccccc3-c3n[nH]c(=S)[nH]c3=O)c3ccccc3c2=O)c(C)c1 the results were CCT modulator inactive, G9a block inconclusive, PLK1 PBD block 27µM, VDR inh inactive, MmCpn inh inactive and Sfp PPTase inh inactive.
Cc1csc(=O)n1CCC(=O)OCC(=O)Nc1ncc(Cl)cc1Cl was read as CCT modulator inactive, G9a block 45µM, PLK1 PBD block inconclusive, VDR inh inactive and MmCpn inh inactive.
O=C(NCCc1ccccc1)c1cnc2sc(N3CCCCCC3)nn2c1=O was read as G9a block inactive and VDR inh inactive.
Screening O=C(CSc1nnc(SCc2ccc(Cl)cc2)s1)N1CCN(C(=O)c2ccco2)CC1 returned CCT modulator inactive, G9a block inactive[12.7 µM], PLK1 PBD block inactive, VDR inh inactive, MmCpn inh inactive and Sfp PPTase inh inactive.
Screening Oc1ccc2c(ccc3[nH]cnc32)c1 returned CCT modulator inactive, G9a block 50.1µM, PLK1 PBD block inactive, VDR inh inactive, MmCpn inh inactive and Sfp PPTase inh inactive.
For O=C1C(c2ccccc2)SC(=Nc2ccccc2)N1S(=O)(=O)c1ccccc1 (configuration not stated) the results were CCT modulator inactive, G9a block inconclusive, PLK1 PBD block 17µM, VDR inh 89µM, MmCpn inh inactive and Sfp PPTase inh 13µM.
C=CCn1c(NS(=O)(=O)c2ccccc2)c(S(=O)(=O)c2ccc(C)cc2)c2nc3ccccc3nc21 was read as CCT modulator inactive, G9a block 2µM, PLK1 PBD block inconclusive, VDR inh inconclusive, MmCpn inh inconclusive and Sfp PPTase inh 40µM.
`CCCCCSc1nc2c(cnn2-c2ccc(F)cc2)c(=O)[nH]1` gave CCT modulator inactive, G9a block inactive, PLK1 PBD block 26.7µM, VDR inh inactive, MmCpn inh inactive and Sfp PPTase inh inactive.
